Pf growth 96h: P. falciparum growth inhibition at 96 hour, primary screen for plastid delayed-death inhibitors. P. falciparum luciferase reporter growth, 96 h. Potency, µM (series often up to 28.7 µM), for the others: at the top dose activity change, negative = inhibition, most hits filed as inhibitors. 320,000 compounds, 6.9% hits; also: potency is read from the fitted curve at half-maximal effect; % is scaled to controls: 0 for no effect and ±100 for the full control effect
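Two parasite generations (96 h, 37 C, 5% CO2) of compound exposure in infected erythrocytes (0.05% parasitemia, 2% hematocrit). Luciferase-reporter P. falciparum; decreased luminescence indicates inhibited growth, aimed at apicoplast-acting delayed death.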
Lassa entry inh: inhibitors of Lassa virus binding or cell entry; Lassa virus pseudotype entry inhibition, cell reporter; Potency, µM (series often up to 37.9 µM), for the others: at the highest dose activity change, negative = inhibition, hits mostly inhibitors; 300,000 compounds, 1.2% hits; AID 540256; calls by dose curve; tested in HEK293 cells; also: potency is read from the fitted curve at half-maximal effect; % is scaled to controls: 0 for no effect and ±100 for the full control effect; nearly all actives have a fitted effect of over 50% in size
Shiga inhibitor: inhibitors of Shiga toxin in Vero cells | Vero cells, Shiga toxin protein synthesis inhibition reporter | inhibition, % at 38.7 µM | 290,000 compounds, 9.2% hits | AID 2315; in the data active = inhibition mostly above about 28%, no sharp cut-off; inactive = mostly below about 43%; also: 0% is about no effect
MARV entry inh: blocks Marburg virus binding to or entry into cells; Marburg virus pseudotyped entry inhibition, cell reporter; Potency, µM (series often up to 37.8 µM), inactives show at the highest dose activity change, negative = inhibition, usual class: inhibitors; 300,000 compounds, 1.8% hits; AID 540276; calls by dose curve; tested in HEK293 cells; also: potency is read from the fitted curve at half-maximal effect; % is scaled to controls: 0 for no effect and ±100 for the full control effect
CHX counter: counter-screen for Shiga toxin inhibitors: cycloheximide protein synthesis inhibition; max response, %; AID 2314; 300,000 compounds, 12% hits; cell reporter, cycloheximide protein synthesis inhibition counterscreen; in the data active = max response mostly above about 13%, no sharp cut-off; inactive = mostly below about 14%; also: read at 38.3 µM for the half of the compounds with a filed dose; 0% is about no effect
Pf growth 48h: inhibits P. falciparum growth in the first generation, 48 h; AID 504832; 310,000 compounds, 5.9% hits; Potency, µM (series often up to 28.7 µM), without a hit: at the top dose activity change, negative = inhibition, hits mostly inhibitors; P. falciparum luciferase growth in erythrocytes, 48 h; also: potency is read from the fitted curve at half-maximal effect; % is scaled to controls: 0 for no effect and ±100 for the full control effect
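Parasite viability was followed by luminescence of a genomically integrated firefly luciferase. Cultures held 0.1% parasitemia at 2% hematocrit (final), incubated under 5% CO2 at 37 C.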
* = called active by the depositor; ? = inconclusive; nt = not tested or not shown; [ ] = dose if it differs, or a comment. This is a sample that favours compounds with a hit; in the whole collection about 19% have one here. Unless noted, calls follow the shape of the dose curve; as a rule, active = well fitted inhibition curve with a large enough effect; inconclusive = small, poorly fitted or top-dose-only effect, or another doubt; inactive = no such curve, though single readings can be large or run the other way.

SMILES | Pf growth 96h | Lassa entry inh | Shiga inhibitor | MARV entry inh | CHX counter | Pf growth 48h
COc1ccc(NC(=O)c2cc(-c3cccs3)on2)cc1 | -78% | -26% | 73* | ? | 29* | 109%
CCc1ccc(OCC(=O)N2CC(C(=O)OC)Oc3ccccc32)cc1 (stereo not given) | 46% | nt | -6 | nt | -3 | -2%
Cc1c(C(=O)O)oc2ccc(S(=O)(=O)N(CC(C)C)CC(C)C)cc12 | 91% | -5% | -2 | 10% | -4 | 17%
CCCCN(CCCC)CC(O)c1cc(Cl)cc2c1-c1ccc(Cl)cc1/C2=C/c1ccc(Cl)cc1 (stereo not given) | 0.021µM* | nt | nt | nt | nt | 0.015µM*
COc1cccc(NC(=O)c2ccc(NC(C)=O)cc2)c1 | 56% | ? | 20 | 12% | 33* | nt
O=C(CN1CCN(Cc2ccc3c(c2)OCO3)CC1)N1CCc2[nH]c3ccccc3c2C1 | nt | nt | -5 | nt | -7 | ?
c1ccc(-c2c[n+]3c(n2-c2ccccc2)SCC3)cc1 | 0.41µM* | 11%[46.1 µM] | 19 | ? | 5 | 1.7µM*
O=C(Nc1ccccc1F)N1CCc2ccccc2C1 | ? | nt | 84* | nt | 57* | 98%
COc1cccc(CSc2nnc(-c3ccco3)n2C)c1 | 15% | 12% | 41 | 0% | 40* | ?
O=C1CCNc2cc3ccccc3cc21 | nt | -4% | 32 | 0% | 25* | ?
COc1cccc(NC(=O)c2ccncc2)c1 | 19% | -9% | 38 | 2%[46.1 µM] | 3 | 45%
COc1ccc(NC(=O)N2CCCC2C(=O)Nc2ccccc2)cc1 (stereo not given) | 3% | 10% | -8 | -3% | -1 | -8%
CCS(=O)(=O)N1CCc2cc(C(=O)NCCc3ccc(OC)c(OC)c3)ccc21 | nt | -5%[46.1 µM] | nt | 1%[46.1 µM] | nt | nt
C/C(Cc1ccccc1)=N\NC(=O)CNC(=O)c1ccccc1Br | -3% | -12% | -8 | -35% | -3 | -12%
COc1ccccc1NC(=S)N1CCNC(=O)C1CC(=O)Nc1cccc(C)c1 (stereo not given) | -10% | nt | -5 | nt | 6 | -9%
COc1cc(F)cc(-c2ccc3c(c2)c(-c2cccs2)c(-c2cc(OC)cc(OC)c2)n3C)c1 | ? | nt | nt | nt | nt | 9.3µM*
CCc1ccc(S(=O)(=O)c2cn(CC)c3cc(N4CCOCC4)c(F)cc3c2=O)cc1 | nt | 9%[46.1 µM] | nt | nt | nt | nt
CCOC(=O)N1CCC(NC(=O)c2cc(COc3c(C)cccc3C)on2)CC1 | -29% | -7%[46.1 µM] | 9 | 3%[46.1 µM] | 14* | ?
O=C(NNC(=O)c1ccc[nH]1)Nc1cccc(C(F)(F)F)c1 | 66% | 0%[46.1 µM] | 72* | 15%[46.1 µM] | 43* | 28%
COc1ccc(NC(=O)c2cc(S(=O)(=O)N3CCCC3)ccc2OC)cc1 | 28% | 3%[46.1 µM] | -1 | nt | 4 | -5%
COC(=O)CCCC1=CC2=CC(=O)C(C)(OC(=O)c3cccs3)C(=O)C2=CN1C1CCCC1 (stereo not given) | ? | nt | 11 | 44%[14.2 µM] | 3 | ?
C#CCOCCOCCOCCNc1nc(N2CCN(C(=O)[C@H]([C@@H](C)CC)n3cc(CCCCN)nn3)CC2)nc(N2CCN(C(=O)[C@H](CCCCN)n3cc(CCC(=O)O)nn3)CC2)n1 | 88% | nt | nt | nt | nt | 12%
COc1cc(O)oc1C=Nc1ccc(C(F)(F)F)cc1 | 105% | 8% | 34* | 14% | 42* | 23%
CCN(CC)S(=O)(=O)c1ccc(N2CCN(CCOc3ccc(OC)cc3)CC2)nc1 | ? | -20%[46.1 µM] | 23 | 11µM* | -3 | ?
COc1ccc(-c2noc(CN(C)C3CCOCC3)n2)cc1 | ? | -1%[46.1 µM] | 30 | 21%[46.1 µM] | 13 | -6%
COc1cccc(NC(=O)NCc2ccccc2F)c1 | -22% | -14% | 97* | ? | 40* | 147%
CSc1nc2ccc(NC(=O)C3=NNC(=O)CC3)cc2s1 | 10% | nt | 47 | nt | 16* | 0%

Source: PubChem
